# Experimental data taken from PubChem BioAssay (NCATS).
# Inconclusive results are not listed. A number with no mark means an inactive call. Calls come from the whole dose curve; as a rule, active = well fitted curve in the direction sought with a large enough effect; inconclusive = small, poorly fitted or top-dose-only effect, or another doubt; inactive = no such curve, though single readings can be large; an effect the other way counts as inactive or inconclusive.
# Target: Aldehyde dehydrogenase, mitochondrial (Homo sapiens) (UniProt P05091)
# Experiment: qHTS for Inhibitors of the Aldehyde Dehydrogenase Family (ALDH2) Primary screen (AID 2061308);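 note: plate controls were vehicle for no effect and reference inhibitor for full effect; nearly all actives have a fitted effect of over 55% in size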
# Details: ALDH2 enzyme inhibition qHTS, 1536-well; series mostly up to 56 µM; activity change, negative = inhibition: at the top concentration
row,Structure (SMILES),"activity change, negative = inhibition"
1,CCC[C@@H]1C[C@@H](C(=O)N[C@H](C(C)Cl)[C@H]2O[C@H](SC)[C@H](O)[C@@H](O)[C@H]2O)N(C)C1 (stereo partly specified),2.37%
2,CC(Nc1nc(-c2ccccc2C(F)(F)F)nc2ccccc12)c1ccc(-c2ccccc2)cc1 (stereo unspecified),-12.3%
3,Cc1cc2c(s1)c1cnn(Cc3ccc(-c4ccccc4)cc3)c(=O)c1n2C,1.44%
4,O=C(Nc1ccc(F)c(C(F)(F)F)c1)Nc1nc(-c2ccncc2)cs1,-4.62%
5,Cc1cc(C)nc(NC(=S)N2CCN(c3ccc(Cl)cc3F)CC2)c1,11.6%
6,COc1ccc(C)cc1NC(=O)C(OC(=O)CNC(=O)c1ccccc1)c1ccccc1 (stereo unspecified),6.52%
7,O=[S+]([O-])(c1ccc2c(c1)OCCO2)N1CCN([S+](=O)([O-])c2ccccc2Br)CC1,6.06%
8,COc1cccc(-c2csc(N3CCC(C(N)=O)CC3)n2)c1,1.55%
9,COc1ccccc1-c1nnc2n1N=C(c1ccc(OC(F)F)c(OCC3CC3)c1)CS2,4.66%
10,N#Cc1ccc(NS(=O)(=O)c2ccc(NC(=O)Cc3ccc(Cl)c(Cl)c3)cc2)cc1,-8.38%
11,CC1=C(C(=O)Nc2ccon2)C(c2ccccc2Br)N=C(Nc2nc3ccccc3o2)N1 (stereo unspecified),1.03%
12,Cc1cc(C)nc(NC(=S)N2CCN(c3ccc(Cl)cc3S(C)(=O)=O)CC2)c1,3.95%
13,N#Cc1nc(Nc2cccc(C(F)(F)F)c2)nc(NC2CCCC2)n1,4.18%
14,O=C1c2ccccc2C(=O)N1c1cccc2ncccc12,-3.04%
15,O=C(Nc1ccc2c(c1)OCCO2)c1ccc(-c2nc3ccccc3[nH]2)cc1,0.675%
16,S=P(c1ccccc1)(c1ccccc1)c1c[n+](C/C=C/c2ccccc2)c2ccccn12,10.7%
17,CCN1CCCC1Cn1c(-c2ccccc2)nc2c(NCc3ccccc3)nc(C)nc21 (stereo unspecified),20.4%
18,CS(=O)(=O)c1ccccc1-c1csc(N2CCC(C(N)=O)CC2)n1,1.83%
19,C=C(NC(=O)C(=C)NC(=O)c1csc(C2=NC3c4csc(n4)C4NC(=O)c5csc(n5)C(C(C)(O)C(C)O)NC(=O)C5CSC(=N5)/C(=C/C)NC(=O)C(C(C)O)NC(=O)c5csc(n5)C3(CC2)NC(=O)C(C)NC(=O)C(=C)NC(=O)C(C)NC(=O)C(C(C)CC)NC2C=Cc3c(C(C)O)cc(nc3C2O)C(=O)OC4C)n1)C(N)=O (stereo unspecified),-23.2%
20,Cc1cc(NC(=O)Nc2nnc(C3CCCCC3)s2)ccc1F,4.51%
21,C/C=C/C(=O)OC1/C=C/C(O)C(OC(C)=O)CCC(=O)OC1C (stereo unspecified),-0.435%
22,O=C(Nc1ccc(Cl)c(C(F)(F)F)c1)Nc1nnc(-c2cccnc2)s1,3.43%

# Target: Retinaldehyde dehydrogenase 3 (Homo sapiens) (UniProt P47895)
# Experiment: qHTS for Inhibitors of the Aldehyde Dehydrogenase Family (ALDH1A3) Primary screen (AID 2061315);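 note: plate controls were DMSO vehicle for no effect and reference inhibitor for full effect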
# Details: ALDH inhibition qHTS; series mostly up to 56 µM; activity change, negative = inhibition: at the top concentration
row,Structure (SMILES),"activity change, negative = inhibition"
1,O=[N+]([O-])c1ccccc1-c1nc(NCc2ccc(-c3cccnc3)cc2)c2ccccc2n1,-26.4%
2,COc1cc(NC(=O)C(OC(=O)CNC(=O)c2ccccc2)c2ccccc2)c(OC)cc1Cl (stereo unspecified),-6.86%
3,Oc1c(CN2CCCCC2)cc(COCc2ccccc2)c2cccnc12,-0.674%
4,Nc1ncnc2c1nc(N)n2[C@@H]1O[C@H](CO)[C@@H](O)[C@H]1O,1.99%
5,O=C(NCCc1ccc2c(c1)OCO2)c1cc2sccc2n1Cc1ccccc1,6.34%
6,Cc1cc(/C=C2/C(=O)Nc3ccccc32)cc(C)c1O,32.3%
7,Nc1cc(-c2nc(Nc3ccc(F)c(F)c3)c3ccccc3n2)ccn1,1.74%
8,O=S(=O)(NC1CCC(CNS(=O)(=O)c2c(F)cccc2F)CC1)c1ccc2c(c1)OCCO2 (stereo unspecified),-1.26%
9,Nc1ncc(S(=O)(=O)N2CCOCC2)s1,-7.18%
10,Cc1cccc(-c2ccc3ncnc(NCc4cccs4)c3c2)c1,-4.19%
11,Cc1cc2c(s1)c1cnn(Cc3ccc(C(C)(C)C)cc3)c(=O)c1n2C,15.9%
12,CCC(=O)NC(c1cccs1)c1ccc2cccnc2c1O (stereo unspecified),35.9%
13,Cc1ccc(S(=O)(=O)Nc2ccccc2Nc2nc(-c3ccccc3)cs2)cc1,9.55%
14,COC(=O)C(CC1(O)c2ccccc2N2C(=O)C(C)(C)N(O)C21)n1cnc2ccccc2c1=O (stereo unspecified),5.16% [at 28 µM]
15,Cc1ccccc1-c1ccc(=O)n(CC(=O)NCCc2ccccc2)n1,24.4%
16,Cc1ccc(-c2nn(CC(=O)N(C)C(C)c3ccco3)c(=O)cc2C)cc1 (stereo unspecified),-7.81%
17,CCOc1ccc(CCNC(=O)c2cc3sccc3n2CCN2CCN(C)CC2)cc1OCC,-4.14%
18,CCC[C@@H]1C[C@@H](C(=O)N[C@H](C(C)Cl)[C@H]2O[C@H](SC)[C@H](O)[C@@H](O)[C@H]2O)N(C)C1 (stereo partly specified),-10.6%
19,CC(Nc1nc(-c2ccccc2C(F)(F)F)nc2ccccc12)c1ccc(-c2ccccc2)cc1 (stereo unspecified),0.915%
20,Cc1cc2c(s1)c1cnn(Cc3ccc(-c4ccccc4)cc3)c(=O)c1n2C,-5.27%

row,Structure (SMILES),"activity change, negative = inhibition"
1,O=C(Nc1ccc(F)c(C(F)(F)F)c1)Nc1nc(-c2ccncc2)cs1,-4.32%
2,Cc1cc(C)nc(NC(=S)N2CCN(c3ccc(Cl)cc3F)CC2)c1,25.8%
3,COc1ccc(C)cc1NC(=O)C(OC(=O)CNC(=O)c1ccccc1)c1ccccc1 (stereo unspecified),-2.75%
4,O=[S+]([O-])(c1ccc2c(c1)OCCO2)N1CCN([S+](=O)([O-])c2ccccc2Br)CC1,11.7%
5,COc1cccc(-c2csc(N3CCC(C(N)=O)CC3)n2)c1,-4.75%
6,COc1ccccc1-c1nnc2n1N=C(c1ccc(OC(F)F)c(OCC3CC3)c1)CS2,3.84%
7,N#Cc1ccc(NS(=O)(=O)c2ccc(NC(=O)Cc3ccc(Cl)c(Cl)c3)cc2)cc1,-1.52%
8,CC1=C(C(=O)Nc2ccon2)C(c2ccccc2Br)N=C(Nc2nc3ccccc3o2)N1 (stereo unspecified),24.1%
9,Cc1cc(C)nc(NC(=S)N2CCN(c3ccc(Cl)cc3S(C)(=O)=O)CC2)c1,19.1%
10,N#Cc1nc(Nc2cccc(C(F)(F)F)c2)nc(NC2CCCC2)n1,-3.22%
11,O=C1c2ccccc2C(=O)N1c1cccc2ncccc12,-6.91%
12,O=C(Nc1ccc2c(c1)OCCO2)c1ccc(-c2nc3ccccc3[nH]2)cc1,-7.3%
13,S=P(c1ccccc1)(c1ccccc1)c1c[n+](C/C=C/c2ccccc2)c2ccccn12,2.17%
14,CCN1CCCC1Cn1c(-c2ccccc2)nc2c(NCc3ccccc3)nc(C)nc21 (stereo unspecified),14.9%
15,CS(=O)(=O)c1ccccc1-c1csc(N2CCC(C(N)=O)CC2)n1,-5.43%
16,C=C(NC(=O)C(=C)NC(=O)c1csc(C2=NC3c4csc(n4)C4NC(=O)c5csc(n5)C(C(C)(O)C(C)O)NC(=O)C5CSC(=N5)/C(=C/C)NC(=O)C(C(C)O)NC(=O)c5csc(n5)C3(CC2)NC(=O)C(C)NC(=O)C(=C)NC(=O)C(C)NC(=O)C(C(C)CC)NC2C=Cc3c(C(C)O)cc(nc3C2O)C(=O)OC4C)n1)C(N)=O (stereo unspecified),24.7%
17,Cc1cc(NC(=O)Nc2nnc(C3CCCCC3)s2)ccc1F,15.1%
18,C/C=C/C(=O)OC1/C=C/C(O)C(OC(C)=O)CCC(=O)OC1C (stereo unspecified),-1.37%
19,O=C(Nc1ccc(Cl)c(C(F)(F)F)c1)Nc1nnc(-c2cccnc2)s1,12.8%
